Source: the supplement of paper PMC6555819

The sequences below were run on RARg:RXRa (NR concentration 270 nM, RXRa partner concentration 90 nM) (assay: PBM binding z-score (relative to random genomic background probes); higher = stronger binding; sequences stand for … in GC…GCGATTGACAGCGTAGAATGAAGG).
Outline: (§1)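 Random background probes are the reference for binding z-scores. These scores derive from regression-normalized fluorescence on custom Agilent 4×180K protein-binding microarrays incubated 1 h with ligand-free nuclear receptor dimers. Binding was detected with antibodies against each partner (one per run).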

Q: How did the PBM binding z-score turn out when CTCGAATGGTCGTGCTCAGGTGAGTATACCAAAC was run?
A: -0.157

Q: With CCTGCTAGGTCATGGTCAGCTAGTCTACAGTATG as the sequence, how does the PBM binding z-score read?
A: 4.05

Q: With GCTTGTAGATCAAGGTTAAGAATGACTAAGCTAA as the sequence, how does the PBM binding z-score read?
A: 0.397

Q: Which PBM binding z-score does the source give for CCTATTAGTTGACCATAAGCGCAACCGAAGCTCG here?
A: 0.621

Q: CGGACTGGGGCATAAGGTTACCATAAGCCAGCCC was tested. Which PBM binding z-score did it give?
A: 1.83

Q: For CCTGCTAGGTCATGGTCGGCTAATCTACAGTATG, which PBM binding z-score is on record?
A: 3.92

Q: CCTAACGGGTCACGAGGTTATAGCACGACGAGCG was tested. Which PBM binding z-score did it give?
A: 5.84

Q: CTACCAAGGTGAACAAGGTCGTTGTTTACTATTC was tested. Which PBM binding z-score did it give?
A: 1.78

Q: With TCATATAGGTAACGGTGAAAGTCGAACGATATGA as the sequence, how does the PBM binding z-score read?
A: 0.474

Q: For CGTCCAAGGTCTGAGAGGTCAGTGAATGCCGAGT, which PBM binding z-score is on record?
A: 2.97

Q: How did the PBM binding z-score turn out when CTACCAAGTTGAACAAGGTCGTTGATTACTATTC was run?
A: 0.927

Q: With ATCTCTAGGTAAGACTCAGTTCAGTTAAGAACGC as the sequence, how does the PBM binding z-score read?
A: 0.306

Q: How did the PBM binding z-score turn out when TCTATTAGTTGATTGGGGCAACCGAAACAGCGGA was run?
A: 0.564

Q: For AGAATGAGGTTATACGTAGCTCAGGGAAGAAAGT, which PBM binding z-score is on record?
A: 1.29

Q: ATCTCTATGTAAAGATAGTTCAGTGAATGCAAAT was tested. Which PBM binding z-score did it give?
A: 0.486

Q: Which PBM binding z-score does the source give for CCTCGCAGGCCAGGGTCACTCAAGCATTTCGCTT here?
A: 2.93

Q: ATATGTAGGTTAAGGTTCATTCAGGTTGGTTCGC was tested. Which PBM binding z-score did it give?
A: 2.48

Q: How did the PBM binding z-score turn out when TAGCCTAGGTCATTGGGCCAGCATAGTACGCATC was run?
A: 3.88

Q: For TCTTGTAGGTCAGCAGGTTAAGAAAGCTGGCCAA, which PBM binding z-score is on record?
A: 4.48

Q: How did the PBM binding z-score turn out when CCTACTGGGCCACGAAAGGTCAGTGATTCAGTGA was run?
A: 3.69

Q: With CCGACTGGGGCATAAGATTACCATAAGCCAGCCC as the sequence, how does the PBM binding z-score read?
A: -0.0949

Q: With ATATGTAGGTTACATTCGGGTCATTCAGGCTATG as the sequence, how does the PBM binding z-score read?
A: 3.72

Q: ACTCGGACGACAAAGGTCAGAGCTACGCCAGTGA was tested. Which PBM binding z-score did it give?
A: 4.65

Q: Which PBM binding z-score does the source give for GCTAGCTGGTCAGTAAAAGGTCACACACCGGTCG here?
A: 5.88

Q: CCGACTGGGGTATAAGGTTACCATAAGCCAGCCC was tested. Which PBM binding z-score did it give?
A: 0.542

Q: For TCATATAGGTAAAGGTGAAATTCGAACGATATGA, which PBM binding z-score is on record?
A: 1.56

Q: For CGTCCAAGGTAAAAGGTCAGTGAAGAGATGACGG, which PBM binding z-score is on record?
A: 4.86

Q: Which PBM binding z-score does the source give for AGTCAAAGTACAGGACGAGGTAACGTAAAGCACG here?
A: 0.526

Q: Which PBM binding z-score does the source give for CCTACTGGGCCATCAGGTTATTGATATCAACGTT here?
A: 0.256

Q: Which PBM binding z-score does the source give for TAGCCTAGGTCATTCAGAGGCCAGTATAGAAAGC here?
A: 5.8

Q: For CCTACAGGGCCATTCAGAGGTCATTGATCATATG, which PBM binding z-score is on record?
A: 5.34

Q: Which PBM binding z-score does the source give for CGTCCAAGGTCAATGCTAGGTCAGTGGAAGCATT here?
A: 7.51

Q: Which PBM binding z-score does the source give for GCTGCTAGGTCAGGCTGGTCAGCTAACGGGTACG here?
A: 2.75

Q: TCTAGTTGGTCCAAGGTCACACACTCGAAATGCG was tested. Which PBM binding z-score did it give?
A: 4.07

Q: With CATACAGGGTCAGCTAGGCCATAGTAGGGACGGC as the sequence, how does the PBM binding z-score read?
A: 4.35

Q: Which PBM binding z-score does the source give for CCTCGGAGGACAACAGGACGTCAGAGCTGCCAGA here?
A: 0.272

Q: How did the PBM binding z-score turn out when TCGAGTAGGTTAGTCGGGGCAATCAGCCAACATA was run?
A: 0.0718

Q: CGTCGAAGGTCAGCAGGTCAGTGAAAGCGACGTG was tested. Which PBM binding z-score did it give?
A: 6.48

Q: For TAGCCTAGGTCATTCAGGGGCCCGTATAGAAAGC, which PBM binding z-score is on record?
A: 4.22

Q: Which PBM binding z-score does the source give for GCTAGCAAGCCATTTGGGTCACTCAATGACGGGC here?
A: 0.373

The sequences below were run on RARg homodimer (NR concentration 270 nM) in the same assay as above.
Outline: as §1

Q: With CTCGAATGGTCGTGCTCAGGTGAGTATACCAAAC as the sequence, how does the PBM binding z-score read?
A: -0.12

Q: CCTGCTAGGTCATGGTCAGCTAGTCTACAGTATG was tested. Which PBM binding z-score did it give?
A: 4.82

Q: Which PBM binding z-score does the source give for GCTTGTAGATCAAGGTTAAGAATGACTAAGCTAA here?
A: 0.413

Q: With CCTATTAGTTGACCATAAGCGCAACCGAAGCTCG as the sequence, how does the PBM binding z-score read?
A: 0.455

Q: Which PBM binding z-score does the source give for CGGACTGGGGCATAAGGTTACCATAAGCCAGCCC here?
A: 1.21

Q: With CCTGCTAGGTCATGGTCGGCTAATCTACAGTATG as the sequence, how does the PBM binding z-score read?
A: 4.63

Q: How did the PBM binding z-score turn out when CCTAACGGGTCACGAGGTTATAGCACGACGAGCG was run?
A: 4.93

Q: How did the PBM binding z-score turn out when CTACCAAGGTGAACAAGGTCGTTGTTTACTATTC was run?
A: 1.27

Q: TCATATAGGTAACGGTGAAAGTCGAACGATATGA was tested. Which PBM binding z-score did it give?
A: 0.423

Q: CGTCCAAGGTCTGAGAGGTCAGTGAATGCCGAGT was tested. Which PBM binding z-score did it give?
A: 3.36

Q: With CTACCAAGTTGAACAAGGTCGTTGATTACTATTC as the sequence, how does the PBM binding z-score read?
A: 0.929

Q: ATCTCTAGGTAAGACTCAGTTCAGTTAAGAACGC was tested. Which PBM binding z-score did it give?
A: 0.466

Q: How did the PBM binding z-score turn out when TCTATTAGTTGATTGGGGCAACCGAAACAGCGGA was run?
A: 0.336

Q: AGAATGAGGTTATACGTAGCTCAGGGAAGAAAGT was tested. Which PBM binding z-score did it give?
A: 0.944

Q: Which PBM binding z-score does the source give for ATCTCTATGTAAAGATAGTTCAGTGAATGCAAAT here?
A: 0.571

Q: For CCTCGCAGGCCAGGGTCACTCAAGCATTTCGCTT, which PBM binding z-score is on record?
A: 2.2

Q: How did the PBM binding z-score turn out when ATATGTAGGTTAAGGTTCATTCAGGTTGGTTCGC was run?
A: 1.47

Q: TAGCCTAGGTCATTGGGCCAGCATAGTACGCATC was tested. Which PBM binding z-score did it give?
A: 4.34

Q: With TCTTGTAGGTCAGCAGGTTAAGAAAGCTGGCCAA as the sequence, how does the PBM binding z-score read?
A: 4.43

Q: With CCTACTGGGCCACGAAAGGTCAGTGATTCAGTGA as the sequence, how does the PBM binding z-score read?
A: 4.04

Q: CCGACTGGGGCATAAGATTACCATAAGCCAGCCC was tested. Which PBM binding z-score did it give?
A: 0.359

Q: ATATGTAGGTTACATTCGGGTCATTCAGGCTATG was tested. Which PBM binding z-score did it give?
A: 2.05

Q: For ACTCGGACGACAAAGGTCAGAGCTACGCCAGTGA, which PBM binding z-score is on record?
A: 4.6

Q: GCTAGCTGGTCAGTAAAAGGTCACACACCGGTCG was tested. Which PBM binding z-score did it give?
A: 4.93

Q: Which PBM binding z-score does the source give for CCGACTGGGGTATAAGGTTACCATAAGCCAGCCC here?
A: 0.421

Q: How did the PBM binding z-score turn out when TCATATAGGTAAAGGTGAAATTCGAACGATATGA was run?
A: 1.28

Q: With CGTCCAAGGTAAAAGGTCAGTGAAGAGATGACGG as the sequence, how does the PBM binding z-score read?
A: 5.11

Q: For AGTCAAAGTACAGGACGAGGTAACGTAAAGCACG, which PBM binding z-score is on record?
A: 0.919

Q: Which PBM binding z-score does the source give for CCTACTGGGCCATCAGGTTATTGATATCAACGTT here?
A: 0.522

Q: Which PBM binding z-score does the source give for TAGCCTAGGTCATTCAGAGGCCAGTATAGAAAGC here?
A: 4.01

Q: With CCTACAGGGCCATTCAGAGGTCATTGATCATATG as the sequence, how does the PBM binding z-score read?
A: 3.29

Q: For CGTCCAAGGTCAATGCTAGGTCAGTGGAAGCATT, which PBM binding z-score is on record?
A: 6.88

Q: For GCTGCTAGGTCAGGCTGGTCAGCTAACGGGTACG, which PBM binding z-score is on record?
A: 4.34

Q: For TCTAGTTGGTCCAAGGTCACACACTCGAAATGCG, which PBM binding z-score is on record?
A: 3.8

Q: With CATACAGGGTCAGCTAGGCCATAGTAGGGACGGC as the sequence, how does the PBM binding z-score read?
A: 4.7

Q: How did the PBM binding z-score turn out when CCTCGGAGGACAACAGGACGTCAGAGCTGCCAGA was run?
A: 1.12

Q: How did the PBM binding z-score turn out when TCGAGTAGGTTAGTCGGGGCAATCAGCCAACATA was run?
A: 0.25

Q: How did the PBM binding z-score turn out when CGTCGAAGGTCAGCAGGTCAGTGAAAGCGACGTG was run?
A: 6.93

Q: TAGCCTAGGTCATTCAGGGGCCCGTATAGAAAGC was tested. Which PBM binding z-score did it give?
A: 3.89

Q: With GCTAGCAAGCCATTTGGGTCACTCAATGACGGGC as the sequence, how does the PBM binding z-score read?
A: 0.621
